Test results taken from the supplement of paper PMC8371130.
Where a name gives a salt, the structure may show the parent alone.

system: HL-1; assay: relative cell viability (CellTiter-Glo) vs DMSO control (% of DMSO control); higher = more viable cells; conditions: oxygen condition: normoxia 72 h; 5000 nM
Procedure, shortened: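 Cell viability, normalised to vehicle-treated control cells, was read by CellTiter-Glo luminescence. For this, HL-1 mouse atrial cardiomyocytes were plated at 1000 cells per well in 384-well plates alongside compounds at 40, 200, 1000 or 5000 nM in 0.01% DMSO. After a day, plates either spent 48 h in a hypoxic workstation at 1% O2 and then 24 h reoxygenating in a normal incubator, or remained in normoxia for the same period.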

Compound	relative cell viability
CC(C)NCC(O)c1ccc(NS(C)(=O)=O)cc1 (centres undefined) [Sotalol]	104
CC1=C(C(=O)OC(C)C)C(c2cccc([N+](=O)[O-])c2)C(C(=O)OC2CN(C(c3ccccc3)c3ccccc3)C2)=C(N)N1 (centres undefined) [Azelnidipine]	119
C[C@@H]1C[C@H]2[C@@H]3C[C@H](F)C4=CC(=O)C=C[C@]4(C)[C@@]3(F)[C@@H](O)C[C@]2(C)[C@@]1(O)C(=O)CO [Flumethasone]	108
N#CC[C@H](C1CCCC1)n1cc(-c2ncnc3[nH]ccc23)cn1 [Ruxolitinib]	104
C[N+](C)(C)C[C@H](O)CC(=O)[O-] [L-carnitine]	107
CN1CCN(CCCN2c3ccccc3Sc3ccc(C(F)(F)F)cc32)CC1 [Trifluoperazine 2HCl]	112
CCCCCCCCOc1ccccc1C(=O)Nc1ccc(C(=O)OCC[N+](C)(CC)CC)cc1 [Otilonium Bromide]	114
CC(C)NC[C@H](O)COc1ccc(CCOCC2CC2)cc1 [Levobetaxolol HCl]	115
CCN1CCC[C@H]1CNC(=O)c1cc(S(N)(=O)=O)ccc1OC [Levosulpiride]	116
CN(C)CCN(Cc1cccs1)c1ccccn1 [Methapyrilene HCl]	111
O=C(O)c1cc(=O)c2ccccc2o1 [Chromocarb]	115
Cl.N=C(N)NCCC[C@H](N)C(=O)O [L-Arginine HCl]	107
NC[C@H]1CC[C@H](C(=O)O)CC1 [Tranexamic acid]	112
N[C@@H]1CCCCN(c2c(F)cc3c(=O)c(C(=O)O)cn(C4CC4)c3c2Cl)C1 [Besifloxacin HCl]	102
O=C1NC(=O)C(c2ccccc2)(c2ccccc2)N1 [Phenytoin]	99.4
C[N+]1(C)CCC(=C(c2ccccc2)c2ccccc2)CC1 [Diphemanil methylsulfate]	100
COCCCC/C(=N\OCCN)c1ccc(C(F)(F)F)cc1 [Fluvoxamine maleate]	95.2
O=P(O)(O)C(Cl)(Cl)P(=O)(O)O [Clodronate Disodium]	113
CCOc1nc2cccc(C(=O)O)c2n1Cc1ccc(-c2ccccc2-c2noc(=O)[nH]2)cc1 [Azilsartan]	111
CCCCNc1ccc(C(=O)OCCN(C)C)cc1 [Tetracaine hydrochloride]	108
C=C1c2cccc(O)c2C(=O)C2=C(O)[C@]3(O)C(=O)C(C(N)=O)=C(O)[C@@H](N(C)C)[C@@H]3[C@@H](O)[C@H]12 [Methacycline hydrochloride]	99.7
COC(=O)C1=C(C)NC(C)=C(C(=O)OC)C1c1ccccc1[N+](=O)[O-] [Nifedipine]	59
CCOC(=O)[C@H](CCc1ccccc1)N[C@H]1CCc2ccccc2N(CC(=O)O)C1=O [Benazepril hydrochloride]	109
O=C(NC[C@H]1CN(c2ccc(N3CCOCC3=O)cc2)C(=O)O1)c1ccc(Cl)s1 [Rivaroxaban]	92.1
